In all, about 310,000 compounds went through this assay and about 18,000 (5.8%) were called active. Where a call stands in place of a potency, no number is given. Roughly 22% stayed inconclusive and do not appear here. The sample holds actives, similar compounds and a random draw of the others, so the mix is not that of the screen. Values without a mark were called inactive. The call rests on the fitted dose curve; in most records, active means well fitted inhibition curve with a large enough effect; inconclusive means small, poorly fitted or top-dose-only effect, or another doubt; inactive means no such curve, though single readings can be large or run the other way.
test: Primary qHTS for delayed death inhibitors of the malarial parasite plastid, 48 hour incubation; conditions: P. falciparum luciferase growth in erythrocytes; series mostly up to 28.7 µM
Outline: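 In quantitative HTS format, infected erythrocytes bearing luciferase-reporter parasites were treated for a single generation at 37 C. Luminescence after adding detection reagent served as the growth measure.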
Potency means the concentration at half of the fitted maximal effect.

| SMILES | Potency | activity change, negative = inhibition |
| --- | --- | --- |
| O=C(CCCn1c(=O)[nH]c2cc(Cl)ccc2c1=O)NCCN1CCN(c2ccccc2)CC1 | inactive | – |
| C#CCOCCOCCOCCNc1nc(N2CCN(C(=O)[C@H](CCC(=O)O)n3cc(C(N)CO)nn3)CC2)nc(N2CCN(C(=O)[C@H](CCCCN)n3cc(C(N)[C@H](C)CC)nn3)CC2)n1 (stereo not given in full) | inactive | – |
| O=C(Nc1ccc(Cl)c(Cl)c1)c1ccccc1NC(=O)C1CC=CCC1C(=O)O (stereo not given) | inactive | – |
| O=C(OCC(=O)N1CCc2ccccc21)C1CCCN1S(=O)(=O)c1ccc(Cl)cc1 (stereo not given) | inactive | – |
| O=C(O)c1cccc2c1C(=O)N(C1CCCC1)C2 | inactive | – |
| CCN(C(=O)COC(=O)CCOc1cccc(C)c1)c1c(N)n(Cc2ccccc2)c(=O)[nH]c1=O | inactive | – |
| CCO[C@H]1OC(C(=O)N2CCCCCCC2)=C[C@@H](c2ccc(C(F)(F)F)cc2)[C@@H]1CCCO | 3.7 µM (active) | – |
| COc1cc(OC)c(C(=S)N2CCCC2)cc1OC | inactive | – |
| O=C(NC1CCCC1)C(c1ccc(Cl)cc1)N(C(=O)c1csnn1)C1CC1 (stereo not given) | inactive | – |
| CC(C)c1csc(CN2CCC(CO)(Cc3ccccc3)CC2)n1 | inactive | – |
| O=C(CN(CC1CCCO1)C(=O)CNS(=O)(=O)c1ccc(Cl)cc1)NCc1ccccc1 (stereo not given) | inactive | – |
| COc1ccc(N2CCN(C(=O)c3ccccc3NC(=O)C3=C(C)OCCS3)CC2)cc1 | inactive | – |
| Cc1ccc2nc(-c3ccc(NC(=O)c4cccnc4)cc3)oc2c1 | 9.28 µM (active) | – |
| Cc1ccccc1N1CC(C(=O)Nc2ccc3c(c2)OCO3)CC1=O (stereo not given) | inactive | – |
| COC(=O)C1=C(c2ccccc2OCc2ccccc2)C[C@@H]2CC[C@H]1N2C(=O)NCc1ccc(OC)cc1 | 13.1 µM (active) | – |
| CCOCC(=O)Nc1sc2c(c1C(=O)OCC)CCCC2 | inactive | – |
| COc1cccc2sc(N(CCCN(C)C)C(=O)CCS(=O)(=O)c3ccccc3)nc12 | inactive | – |
| COc1ccccc1Nc1ncc(C(C)=O)c(C)n1 | inactive | – |
| Cc1ccc(NC(=O)COc2ccc(/C=N\NC(=O)c3cccnc3)cc2)cc1C | inactive | – |
| COc1cccc2c(N/N=C/c3ccco3)cc(C)nc12 | inactive | – |
| CCOc1ccc(N(C(=O)c2snc(C(N)=O)c2N)C(C(=O)NCC2CCCO2)c2c[nH]c3ccccc23)cc1 (stereo not given) | 5.22 µM (active) | – |
| Cc1ccccc1Nc1nnc(SCC(=O)c2cc3ccccc3o2)s1 | inactive | – |

| SMILES | Potency | activity change, negative = inhibition |
| --- | --- | --- |
| COCCOC(=O)C1=C(C)Nc2nc(C)nn2C1c1ccccc1 (stereo not given) | inactive | – |
| CNC(=O)CN1C(=O)NC(c2ccccc2)(c2ccccc2)C1=O | inactive | – |
| Cc1cccc(OP(=O)(Nc2c(C)n(C)n(-c3ccccc3)c2=O)Oc2cccc(C)c2)c1 | inactive | – |
| COc1ccc(NC(=O)C(=O)NCC(c2ccco2)N2CCc3ccccc3C2)cc1 (stereo not given) | 13.1 µM (active) | – |
| Cc1ccc(-c2nnc(SCC(=O)N/N=C/c3cccs3)n2-c2ccc(C)cc2)cc1 | inactive | – |
| CC(C)CCn1c(=O)c2c(nc3n2CCCN3Cc2ccccc2)n(C)c1=O | 9.28 µM (active) | – |
| Cc1ccc(C(=O)OCC(=O)NC(=O)Cc2ccccc2)c(O)c1 | inactive | – |
| COCCN1C=C2C(=O)C(C)(OC(=O)C3CCCC3)C(=O)C=C2C=C1c1ccsc1 (stereo not given) | inactive | – |
| O=C(Cc1ccsc1)N1CCN(S(=O)(=O)c2cc(C(F)(F)F)cc(C(F)(F)F)c2)CC1 | inactive | – |
| Cc1cccc(NC(=O)C(C)SCc2ccccc2)c1 (stereo not given) | inactive | – |
| COc1ccccc1Oc1ccc(N2CC(C(=O)OCC(=O)c3ccc(F)cc3)CC2=O)cc1 (stereo not given) | inactive | – |
| O=C(NCC(c1cccnc1)N1CCN(c2ccccc2)CC1)Oc1ccccc1 (stereo not given) | 13.1 µM (active) | – |
| C=CCn1c(CNS(=O)(=O)c2ccc(Br)cc2)nnc1SC | inactive | – |
| Cc1ccc(NC(=O)NC(=O)c2ccccc2)cc1F | inactive | – |
| CN(C)CCCNc1c2c(c(C#N)c3nc4ccccc4n13)CCC2 | inactive | – |
| CCn1c(CN2C(=O)CSc3ccccc32)n[nH]c1=S | inactive | – |
| O=C(CN1CCCCCC1)Nc1ccc(Br)cc1[N+](=O)[O-] | inactive | – |
| O=C(CCN1C(=O)[C@H]2CC=CC[C@H]2C1=O)NCc1nc(-c2ccccc2)no1 | inactive | – |
| Cc1ccccc1CSCCNC(=O)c1ccc(N(C)S(=O)(=O)c2ccccc2)cc1 | inactive | – |
| Cc1cc(C)c(C2C3=C(Nc4c2c(C)nn4-c2ccccn2)c2ccccc2C3=O)c(C)c1 (stereo not given) | 9.28 µM (active) | – |
| CC(=O)Nc1ccc(-c2nc3ccccc3o2)cc1 | inactive | – |
| O=C(CSc1ccc(-c2ccco2)nn1)Nc1cccc(F)c1 | inactive | – |

| SMILES | Potency | activity change, negative = inhibition |
| --- | --- | --- |
| Cc1onc(C(=O)NN)c1C(=O)N1CCN(C(c2ccccc2)c2ccccc2)CC1 | 5.86 µM (active) | – |
| CCOc1ncccc1C(=O)OCC(=O)c1c[nH]c2ccccc12 | 13.1 µM (active) | – |
| COc1ccccc1NC(=O)CCN1CCN(c2ccc(Cl)cc2)CC1 | inactive | – |
| O=C(Cn1nc(C(=O)O)c2ccccc2c1=O)Nc1ccc(F)cc1 | inactive | – |
| Fc1ccc(Cn2nnnc2C(c2cccs2)N2CCCCCC2)cc1 (stereo not given) | 13.1 µM (active) | – |
| O=c1ccn(Cc2ccccc2Cl)cc1 | inactive | – |
| COc1ccc(CCNC(=O)COC(=O)Cc2cccc(F)c2)cc1 | inactive | – |
| Cc1ccc2nc(SCC(=O)NC3CCCC3)[nH]c2c1 | inactive | – |
| O=C(OCC(=O)c1c[nH]c2ccccc12)c1cccc(O)c1 | inactive | – |
| O=C(NCCc1c[nH]c2ccccc12)C(=O)NCC1CCCO1 (stereo not given) | inactive | – |
| COc1ccc(-c2nnc(SCC(=O)Nc3cccnc3Cl)n2C)cc1 | inactive | – |
| COc1ccc(NC(=O)CSc2nnc(Cc3ccccc3)c(=O)n2N)cc1 | inactive | – |
| CCOc1ccc(C(C)NC(=O)CN2C(=O)NC3(CCCCC3)C2=O)cc1OCC (stereo not given) | inactive | – |
| OCC[C@H]1C[C@@H](O)[C@H](O)[C@@]2(OCCc3ccccc32)O1 | inactive | – |
| CCOC(=O)c1c(-c2ccccc2)oc2ccc(OCC(N)=O)cc12 | inactive | – |
| C[N+]12CN3CN(CN(C3)C1)C2 | 13.1 µM (active) | – |
| COC(=O)[C@@H](Cc1ccccc1)NC(=O)NCCc1ccccc1 | inactive | – |
| CCOC(=O)c1c(NC(=S)NC)sc2c1CCCC2 | 9.28 µM (active) | – |
| CCOc1cc2c(cc1OCC)C(C(=O)O)C(c1ccc(OC)c(O)c1)N(C)C2=O (stereo not given) | inactive | – |
| CN(CCc1ccccc1)c1ccc([N+](=O)[O-])cn1 | inactive | – |
| C[C@H](NC(=O)c1ccccc1Cl)C(=O)OCC(=O)N1CCN(c2ccccc2)CC1 | inactive | – |
| CC(=O)c1ccc(NC(=S)N(Cc2ccccc2)C(C)C2CC2)cc1 (stereo not given) | 13.1 µM (active) | – |

| SMILES | Potency | activity change, negative = inhibition |
| --- | --- | --- |
| C[C@H](NC(=O)c1nc[nH]c1C(=O)NCC(=O)OC(C)(C)C)C(=O)OCc1ccccc1 | inactive | – |
| CC(=O)N/C(=C\c1ccccc1)C(=O)OC(C)C(=O)N(C)c1ccccc1 (stereo not given) | inactive | – |
| COc1cc(CCC(=O)N2CCN(c3ccccc3Cl)CC2)cc(OC)c1OC | – | 1.7% [at 0.00184 µM] |
| Cc1cc(NC(=O)COc2ccc(Cl)cc2Cl)n(CCC#N)n1 | inactive | – |
| CCN(CC)S(=O)(=O)c1ccc(-c2cn3ccc(C)cc3n2)cc1 | inactive | – |
| CCOCC(=O)Nc1ncc(S(=O)(=O)c2ccc([N+](=O)[O-])cc2)s1 | inactive | – |
| O=C(CNC(=O)c1ccc2ccccc2c1)Nc1ncccc1O | inactive | – |
| O=C(NCc1cccc(Cl)c1)C1CCC(=O)N(C2CC2)C1 (stereo not given) | inactive | – |
| Cc1cccc(C(=O)OC(C)CN2CCCC2)c1 (stereo not given) | inactive | – |
| COc1ccc(/C=N/NC(=O)C2CC2)c(OC)c1OC | inactive | – |
| O=CN1CCN(C(=O)c2ccc(Br)o2)CC1 | inactive | – |
| CCC(=O)c1ccc(OCC(=O)Nc2ccc3nc(C)sc3c2)cc1 | inactive | – |
| CCCCc1ccc(NC(=O)NCc2cccnc2)cc1 | inactive | – |
| O=C(Nc1ncccc1O)c1ccc(S(=O)(=O)N2CCCC2)cc1 | 3.29 µM (active) | – |
| Cc1ccc(C(=O)N2CC(=O)Nc3ccc(F)cc3C2c2ccc(F)cc2)cc1 (stereo not given) | inactive | – |
| N#Cc1c(-c2ccccc2)nc(SCc2ccc([N+](=O)[O-])cc2)[nH]c1=O | inactive | – |
| COc1ccc(N2CCN(C(=O)Cn3cnc4sc(C)c(S(=O)(=O)N5CCOCC5)c4c3=O)CC2)cc1 | inactive | – |
| CC(Sc1nnc(-c2cccs2)n1C1CC1)C(=O)NCC1CCCO1 (stereo not given) | inactive | – |
| Cc1c(C)c2c(OCC(=O)NCCCO)cc3c(c2oc1=O)CCC(C)(C)O3 | inactive | – |
| Cc1cc(=O)oc2c(C)c(OCC(=O)N3CCN(Cc4ccc5c(c4)OCO5)CC3)ccc12 | inactive | – |
| Cc1cccc(OP(=O)(Oc2cccc(C)c2)OC(c2ccccc2)C(F)(F)F)c1 (stereo not given) | 10.4 µM (active) | – |
| Cc1cccc(OCC(=O)NCCNC(=O)c2cccnc2)c1 | inactive | – |

| SMILES | Potency | activity change, negative = inhibition |
| --- | --- | --- |
| CCOCCCn1c(SCC(=O)Nc2cc(OC)ccc2OC)nc2ccccc2c1=O | 5.86 µM (active) | – |
| CCOc1cc(NC(=O)c2ccccc2C(=O)O)c(OCC)cc1NC(=O)c1ccccc1F | 4.15 µM (active) | – |
| Cc1ccccc1NC(=O)c1cc(S(=O)(=O)Nc2cccc(C(=O)O)c2)ccc1Cl | inactive | – |
| Cc1ccc(NC(=O)NNC(=O)c2sccc2-n2cccc2)cc1 | inactive | – |
| Cc1cccc(NC(=O)c2cc(S(=O)(=O)N3CCC4(CC3)OCCO4)ccc2F)c1 | inactive | – |
| CCN(c1ccc2c(c1)OCO2)S(=O)(=O)c1cc(Br)cc2c1N(C(=O)C1CC1)CC2 | 1.47 µM (active) | – |
| Cc1ccc(C(C(=O)NCC2CCCO2)N(C(=O)c2snc(C(N)=O)c2N)c2ccc(C(C)C)cc2)o1 (stereo not given) | 9.28 µM (active) | – |
| Cc1ccccc1NC(=O)CCNS(=O)(=O)c1ccc2[nH]c(=O)oc2c1 | inactive | – |
| CCOC(=O)c1c(NC(=O)Cn2nc(C(F)(F)F)cc2C)sc2c1CCC2 | 14.7 µM (active) | – |
| Cc1ccc(S(=O)(=O)N2CCC(C(=O)N[C@@H](C)C(=O)NCc3ccco3)CC2)cc1 | inactive | – |
| CC1=CC(C)(C)Nc2ccc(OC(=O)CN3C(=O)C4CCCCC4C3=O)cc21 (stereo not given) | 10.4 µM (active) | – |
| CCOC(=O)N1CCN(S(=O)(=O)c2cc(Br)cc3c2N(C(=O)C2CC2)CC3)CC1 | inactive | – |
| O=C(COC(=O)c1ccc2ncsc2c1)Nc1ccc(Cl)cc1 | inactive | – |
| CCn1c2ccccc2c2cc(NC(=O)COC(=O)c3ccccc3Br)ccc21 | inactive | – |
| O=C(NCCC1CCCCN1S(=O)(=O)c1ccccc1)C(=O)NCC1CCCO1 (stereo not given) | inactive | – |
| CCSc1nc2sc3c(c2c(=O)[nH]1)CC(C)(C)OC3 | inactive | – |
| O=S(=O)(c1cccs1)N1CCN(CCOc2ccccc2)CC1 | inactive | – |
| Cc1ccc(S(=O)(=O)N(C)C)cc1NC(=O)c1ccc(-n2cncn2)c([N+](=O)[O-])c1 | inactive | – |
| O=c1oc(/C=C/c2ccccc2)nc2ccccc12 | inactive | – |
| CC(=O)Nc1ccc(S(=O)(=O)NC2Cc3ccccc3C2)cc1 | inactive | – |
| Cc1c(S(=O)(=O)N2CC(C)CC(C)C2)c(=O)n(C)c(=O)n1C (stereo not given) | inactive | – |
| O=C(O)/C=C/c1ccc(OCCCF)cc1 | inactive | – |

— PubChem BioAssay AID504832 (National Center for Advancing Translational Sciences (NCATS), 2011)
